{
  "source": "PubChem BioAssay AID1508600",
  "about": "(Functional Genomics Laboratory (NCATS/FGL), 2020)",
  "note": "Out of some 53,000 sequences screened, about 3,700 (7%) were called active. Only a selection was taken, and actives are over-represented in it overall. Unmarked numbers belong to inactive results.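 How the source made its calls: active means gene knockdowns whose robust z-score for IL-1 alpha signal is at least 2 or at most -2, so actives lie on both sides; inactive means the rest.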",
  "data": [
    {"assay": "Components of the Cytosolic LPS Sensing Pathway: Gene Identification via Genome-wide siRNA Screen", "conditions": "RAW264.7 macrophages, IL-1a HTRF, actives lie on both sides, screened at 100 nM (by protocol), cells primed 5 h with Pam3CSK4 first", "source_text": "Non-canonical inflammasome activation by cytosolic LPS is a critical component of the host response to Gram-negative bacterial infection, however we lack a comprehensive understanding of the cellular processes that control this pathway. Here we describe a genome-wide siRNA screen to identify genes regulating the mouse macrophage IL-1 alpha response to cytosolic LPS.\nRAW264.7 cells were maintained in complete DMEM media, comprising DMEM with 4.5 g/L glucose, 10% FBS (Gemini Bio-Products, West Sacramento, CA), 2 mM Glutamine (Lonza) and 20 mM HEPES (Lonza), hereafter complete DMEM.\nThe RNAi screen was conducted in 384-well format using the Ambion Silencer Mouse Genome siRNA Library (#4391425), which consists of three unique, nonoverlapping, nonpooled siRNAs for each of 17,000 gene targets. siRNA reagents ([…]) were stamped into 384-well white flat-bottom microplates (Corning, 3570) using a Velocity11 VPrep liquid handling system (Agilent) integrated into a BioCel robotic platform (Agilent) in columns 1-22, leaving columns 23-24 empty for negative (Ambion, Negative control #1) and positive (mouse Casp4) controls, respectively. The median value of each plate's negative control column was used to normalize sample wells, and the positive control was used to assess transfection efficiency and assay performance.\nLipofectamine RNAiMAX Transfection Reagent ([…]; Invitrogen) was added in […] serum-free, antibiotic-free media to plate wells using a Thermo Scientific Matrix WellMate and Microplate Stacker. Plates were incubated for 45 min at room temperature to allow for the sufficient formation of siRNA-lipid complexes. Cells were seeded at a density of 1x10^4 cells per well in 20 microL media containing 20% (vol/vol) FBS without antibiotics. The final concentration of siRNA in each well was 100 nM. Cells were cultured for 48h at 37 degrees C in 5% CO2 before addition of […] of TLR ligand Pam3CSK4 for 5 hours. The medium was then removed, replaced with […] growth media and cell were transfected with […] of LipidA and TransIT-TKO (Mirus) for 24 hour. At the end of the LipidA treatment, […] of supernatant was transferred to a 384 Greiner Bio-one non-binding low volume plate and […] of IL-1a HTRF reagent (Cisbio, 62MIL1APEH) was added and incubated at room temperature overnight. The plates were read on an EnVision plate reader (PerkinElmer). Cell viability was measured by adding 20ul Cell Titer Glo to the original plate and running a luminescence read on the EnVision. The quantified IL-1a signal for each siRNA gene-targeted well was divided by the median of the negative control wells and multiplied by 100 to achieve a negative control normalized value for each well/siRNA. This normalized value was then used to generate a robust z-score by first taking the log of each value and then by subtracting the median and dividing by the […].", "values": [
      {"sequence": "GCACCUGACAGAUACUUCCTT against Ints4", "z-score": "-2.1 (active)"},
      {"sequence": "GGCACACAAACAAUUGGUATT against Rrp36", "z-score": -0.318},
      {"sequence": "CCAGGACUUACUCAGUAAUTT against Setd6", "z-score": -0.72},
      {"sequence": "GGAUCUAUGGGUAUCCUGCTT against Adam1a", "z-score": -1.8},
      {"sequence": "GGCAUCUGUUACCCAGAAUTT against Zfp384", "z-score": -1.92},
      {"sequence": "CCCUAAUAAAUUCCAAAUCTT against H2-Ke6", "z-score": 1.81},
      {"sequence": "GCCAUUAACUAUGGGACCUTT against Lck", "z-score": -0.0729},
      {"sequence": "GGAUUUGGGUUUUCUAUAATT against Cfb", "z-score": -0.0373},
      {"sequence": "CCUCCUGUACGAACACGCATT against Sars2", "z-score": -0.118},
      {"sequence": "GCGAAAGCAGGAUACUCCUTT against Mtmr11", "z-score": 1.01},
      {"sequence": "CCCUCUUUACCAGUAUUACTT against Pla2g5", "z-score": 0.287},
      {"sequence": "GGUACUGCUAUGAGAAACUTT against Adam22", "z-score": 0.224},
      {"sequence": "GCACUGGAAUCAAACCAUCTT against Ppp2r5b", "z-score": 0.444},
      {"sequence": "GGCCAUUGAGUGCUCCUACTT against Dhcr7", "z-score": -0.113},
      {"sequence": "CGAAUUAAUCUCACAGGAGTT against Vps53", "z-score": 0.44},
      {"sequence": "GGACACUGUACUCAAACCUTT against Cntnap5b", "z-score": "-2.86 (active)"},
      {"sequence": "CCAAGAUAGUCCCUAUCCCTT against Scamp3", "z-score": 0.346},
      {"sequence": "CCCGAAUCUCAGCGUAGAATT against Gm5617", "z-score": -0.853},
      {"sequence": "GCAGUGAGACUUUUAAUAGTT against Snx17", "z-score": 0.284},
      {"sequence": "GGGCAAGUUCCAUCUCCUUTT against Cdc42ep2", "z-score": "-2.2 (active)"},
      {"sequence": "UGGCUGAUAUGAAGGUCUGTT against Krtap31-2", "z-score": 0.154},
      {"sequence": "GUCAUCAAACUAGGUGCUGTT against Olfr584", "z-score": "-2.22 (active)"},
      {"sequence": "GGACCUGCCAAAAGUUGUGTT against Uqcrc1", "z-score": -1.16},
      {"sequence": "GCUACUCCCUGCAUAUUAGTT against Slamf9", "z-score": -1.48},
      {"sequence": "GGAGUGAGACAAUUCUCACTT against Sprr2k", "z-score": 0.555},
      {"sequence": "GGAUCUCGAAGUUACUGCATT against Dnajc5b", "z-score": 1.77},
      {"sequence": "GGAAGAGAAAACAACAGUUTT against Phactr4", "z-score": -1.26},
      {"sequence": "GGAAGUGGCUUUUUAUCAGTT against Arhgap6", "z-score": "2.05 (active)"},
      {"sequence": "CCAAAACUUUCCACUCUAATT against Ttc32", "z-score": 0.175},
      {"sequence": "GUACCUCUACUAUUCCUUUTT against Krtap5-2", "z-score": -0.13},
      {"sequence": "GGAAGACUGGUACACAUAATT against Tmem43", "z-score": "-2.32 (active)"},
      {"sequence": "CCUCAACCGGCAGUUCUUGTT against Uba2", "z-score": -0.574},
      {"sequence": "GGAUGAUUUAUGGUUACUGTT against Vmn1r80", "z-score": "2.01 (active)"},
      {"sequence": "GGUGUAAGAGCUUUGGCCUTT against Gm5420", "z-score": "2.35 (active)"},
      {"sequence": "GGCAGUGGGAUUACAAUGATT against Med12", "z-score": "2.02 (active)"},
      {"sequence": "GGUAUCGUAUAUGGAGAUCTT against Kif13a", "z-score": "2.12 (active)"},
      {"sequence": "CGGAUUCAGUAUUAGCAAUTT against Ogt", "z-score": "-2.4 (active)"},
      {"sequence": "GCAUGAACUUACCCUAUUATT against Vmn1r197", "z-score": -1.25},
      {"sequence": "GCUCAAGGACUUACGCAACTT against Zfp668", "z-score": -1.61},
      {"sequence": "CCAAGGUCUAAAAAAAUAGTT against Adamts19", "z-score": -0.907},
      {"sequence": "GGAUAUUGAUUGCUUUGUUTT against Uox", "z-score": 1.41},
      {"sequence": "GGGACCUUUCCUGACCUAUTT against Ppdpf", "z-score": -0.362},
      {"sequence": "GGCUAUGUUCACCUGUGGATT against Kbtbd12", "z-score": "-2.66 (active)"},
      {"sequence": "GAGUGUUUCAGAUUCUUCATT against Klra8", "z-score": 0.329},
      {"sequence": "GGAACUGGAAAACUUCAAATT against Mrvi1", "z-score": 1.04},
      {"sequence": "GGAAGUCAAGAUCUCACCUTT against Lrrc25", "z-score": -0.864},
      {"sequence": "AUUACAAGGUUUGUGGAUATT against Gsdmc3", "z-score": 0.188},
      {"sequence": "GGGACUUAGAAACAAUCCATT against Hsd3b4", "z-score": 1.77},
      {"sequence": "GGACUCUUUUAUGAGUUUGTT against Lims1", "z-score": 0.757},
      {"sequence": "CGGGAGUAUCUGCUUCAGUTT against Ndufb4", "z-score": 0.336},
      {"sequence": "GGACCUGUGUGCUGAGUUGTT against Matn4", "z-score": -1.59},
      {"sequence": "CCAUUCAGUCGAUUACAUUTT against Chd9", "z-score": 0.204},
      {"sequence": "GGACUUGUCCGCUCAUUGGTT against Usp54", "z-score": -1.13},
      {"sequence": "GCUGAAUAGCCUCUAUCUATT against Rasgrp4", "z-score": 0.261},
      {"sequence": "GGUACAGCUGGUUCUCUUUTT against Olfr1018", "z-score": 1.2},
      {"sequence": "GGAAAUGUACAAGACUGAUTT against Anxa2", "z-score": "2.29 (active)"},
      {"sequence": "GACCUUGGUUAUUCUACAGTT against Olfr1087", "z-score": -1.14},
      {"sequence": "GGUUCAAAAGUCGAGCGAATT against Nudt9", "z-score": -0.137},
      {"sequence": "GGGAAAAAUGGUCAGAUUATT against Colgalt2", "z-score": -1.08},
      {"sequence": "GCAAAUGUCUCGGAAAGAATT against Cdk11b", "z-score": "-2.18 (active)"},
      {"sequence": "CAAAGCCACCUCGCCCUAUTT against Nkx2-6", "z-score": -0.0586},
      {"sequence": "GGCAGGUUUGGUAACCAGATT against Fut1", "z-score": 0.559},
      {"sequence": "GGCUCUUUCAACGUAAAUUTT against Fan1", "z-score": "-2.72 (active)"},
      {"sequence": "CGUGGACAUCGAUAUCACCTT against Slc26a8", "z-score": -0.737},
      {"sequence": "GGCUAUCUACAAAAUGGUGTT against Vsnl1", "z-score": -1.31},
      {"sequence": "GGAUUGACAGUGGUCUAUATT against Copz1", "z-score": -0.294},
      {"sequence": "GCAAAACCAUUUCGAAACATT against Slc41a3", "z-score": 0.363},
      {"sequence": "GGACAAGGAUAGUAGUAAGTT against Parp1", "z-score": -0.122},
      {"sequence": "CGGUGAAGACUAUCAUGGUTT against Tln1", "z-score": -0.791}
    ]}
  ]
}
